This is a sample that favours compounds with a hit; in the whole collection about 6.1% have one here.
S2 tox = Viability Counterscreen for Primary qHTS for Inhibitors of ATXN expression; S2 cells (HEK-293 line with an ATXN2-luciferase reporter) viability, CellTiter-Fluor protease fluorescence, 24 h; Potency, µM (highest dose often 56.7 µM), most hits filed as cytotoxic; hit rate 0.49% among 400,000; AID 651635, 2014; further: nearly all actives have a fitted effect of over 40% in size
RORgamma inh = qHTS for inhibitors of ROR gamma transcriptional activity; Nuclear receptor ROR-gamma (Mus musculus), P51450; hit rate 5.4% among 310,000; Potency, µM (highest dose often 53.6 µM), for inactives: at the highest dose activity change, negative = inhibition, actives largely listed as inhibitors; Drosophila S2 Gal4-RORgamma UAS-luciferase reporter, 20 h; further: on the % scale 0 is the no-effect control and ±100 the full control effect; nearly all actives have a fitted effect of over 60% in size
Target sequence (P51450 whole entry, looked up, the tested form may be a part): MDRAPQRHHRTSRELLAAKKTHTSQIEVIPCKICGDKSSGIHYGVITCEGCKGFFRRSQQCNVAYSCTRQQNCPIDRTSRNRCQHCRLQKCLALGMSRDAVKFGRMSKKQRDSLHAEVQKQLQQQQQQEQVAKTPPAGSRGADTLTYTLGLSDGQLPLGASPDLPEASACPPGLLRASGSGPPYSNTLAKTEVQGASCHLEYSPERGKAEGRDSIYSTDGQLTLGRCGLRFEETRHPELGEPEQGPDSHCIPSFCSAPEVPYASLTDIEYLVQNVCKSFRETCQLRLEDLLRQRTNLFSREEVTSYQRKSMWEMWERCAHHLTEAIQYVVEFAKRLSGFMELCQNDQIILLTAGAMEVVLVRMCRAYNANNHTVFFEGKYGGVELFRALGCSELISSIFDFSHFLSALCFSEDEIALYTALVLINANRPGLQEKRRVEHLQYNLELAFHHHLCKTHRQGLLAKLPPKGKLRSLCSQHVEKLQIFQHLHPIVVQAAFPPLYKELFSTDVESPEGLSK
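Compounds are pin-transferred onto Drosophila Schneider cells expressing a copper-inducible Gal4–ROR gamma transactivation domain fusion. After 1 hr, copper sulfate is added to 700 uM final; luciferase is read 20 hr later.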
HepG2 viability = qHTS for Inhibitors of TGF-b: Cytotox Counterscreen | HepG2 CAGA-GFP viability, ATP luminescence, 18 h | Potency, µM (doses to about 46.1 µM), without a hit: at the highest dose activity change, negative = cytotoxicity, most hits filed as cytotoxic | hit rate 0.76% among 410,000 | AID 588856, 2011
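CellTiter-Glo luminescence gave cytotoxicity after 18 hours at 37 degrees C. The cells were HepG2 CAGA-GFP in 1% FBS DMEM, stimulated with 500 pg/mL TGF-beta after compound addition. %Activity was normalised to no-cell wells (complete cell-killing) and DMSO (no toxicity), and curves were fitted and classified.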
TGFb SMAD3 inh = qHTS for Inhibitors of TGF-b; HepG2 CAGA-GFP TGF-b/SMAD3 reporter, GFP fluorescence, 18 h; TGF-beta stimulated, 500 pg/mL final; Potency, µM (titrated, usually from 46.1 µM), for the others: at the top dose activity, negative = inhibition, most hits filed as inhibitors; hit rate 1.2% among 410,000; further: on the % scale 0 is the no-effect control and ±100 the full control effect; nearly all actives have a fitted effect of over 65% in size
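Smad-responsive CAGA-GFP expression was quantified in HEPG2 cells exposed to compounds and 500 pg/mL final TGF-beta for 18 h at 37 degrees C; unstimulated wells defined full inhibition.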
ATXN2 expr inh = Primary qHTS for Inhibitors of ATXN expression; HEK-293 ATXN2-luciferase reporter, luminescence, 24 h; Potency, µM (highest dose often 57 µM), for the others: at the highest dose activity change, negative = inhibition, actives largely listed as inhibitors; hit rate 0.72% among 360,000; further: on the % scale 0 is the no-effect control and ±100 the full control effect; nearly all actives have a fitted effect of over 55% in size
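qHTS (up to 57 uM final) was run with 24 h compound exposure of reporter cells at 37 °C. Each well was multiplexed: SteadyGlo luminescence measured ATXN2-luciferase expression after a fluorogenic Gly-Phe-AFC viability readout (25 uM final).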
Gal4-VP16 FLuc = VP16 counterscreen qHTS for inhibitors of ROR gamma transcriptional activity. Drosophila S2 Gal4-VP16 UAS-luciferase, luminescence, 20 h. Potency, µM (titrated, usually from 53.6 µM), for inactives: at the top dose activity, negative = inhibition, usual class: inhibitors. hit rate 3.5% among 310,000. AID 2546, 2010;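 further: Gal4-VP16 expression switched on by copper sulfate through the metallothionein promoter; on the % scale 0 is the no-effect control and ±100 the full control effect; nearly all actives have a fitted effect of over 50% in size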
* = called active by the depositor; i = inactive; ? = inconclusive; / = not tested or not shown; ! = a repeat was not active; [ ] = remark or other dose. The call rests on the fitted dose curve; in most records, active means well fitted curve in the direction sought with a large enough effect; inconclusive means small, poorly fitted or top-dose-only effect, or another doubt; inactive means no such curve, though single readings can be large; an effect the other way counts as inactive or inconclusive. Potency means the concentration at half of the fitted maximal effect.

SMILES	S2 tox	RORgamma inh	HepG2 viability	TGFb SMAD3 inh	ATXN2 expr inh	Gal4-VP16 FLuc
COc1ccccc1C(=O)OCC(=O)Nc1ccc(N2CCCCC2)cc1	/	/	-8%	-5%	/	/
CCN1C=CC(=C2C(=O)c3ccccc3C2=O)C=C1	?	?	-81%	-6%	1.1µM*	0.32µM*
Cc1cccc(C)c1NC(=S)NC(C)CCc1ccccc1 (stereo not given)	i	2.2µM*	-16%	-1%	-7%	4.5µM*
CCOC(=O)N1CCC(NC(=O)c2ccc3c(c2)N(Cc2cc(C)ccc2C)C(=O)c2ccccc2S3=O)CC1 (stereo not given)	i	/	-19%	?	-19%	/
C=CCN(C(C(=O)OC)C(C)C)S(=O)(=O)CCl (stereo not given)	/	-14%	4%	0%	/	-1%
CC(C)C[C@H](NC(=O)c1[nH]cnc1C(=O)N[C@@H](Cc1ccccc1)C(=O)OCc1ccccc1)C(=O)OCc1ccccc1	?	11µM*	-30%	-25%	-2%	11µM*
O=C(NCCc1csc(-c2ccc(Cl)cc2)n1)c1ccco1	i	?	-14%	-18%	14µM*!	-2%
O=C(NCc1ccccc1Cl)c1nnc(Cc2cccc(F)c2)o1	i	/	-3%	7%	4%	/
CC(=NNC(=S)N1CCN(c2ccccn2)CC1)c1ccccn1	i	/	2%	0%	-22%	/
COc1ccc(/C=N/n2c(C)nnc2C)c(OC)c1	i	7%	-10%	18%	18%	-8%
Cc1ccc(CNc2nc(-c3ccco3)nn2C(=O)c2ccccc2[N+](=O)[O-])cc1	i	/	-10%	-1%	6%	/
CC(C)(C)c1ccc(OC(=O)Nc2ccc(O)c(C(=O)O)c2)cc1	i	?	-2%	-12%	/	1.3µM*
CCOC(=O)c1cnc(SSc2ncc(C(=O)OCC)c(N)n2)nc1N	i	10µM*	6%	4%	/	11µM*
COc1cc(C(=O)O/N=C2/C=CC(=O)C(C)=C2C)cc(OC)c1OC	/	3.5µM*	-2%	12%	?	4.5µM*
CCc1ccc(-c2cc(C(=O)N/N=C/c3c[nH]c4ccccc34)[nH]n2)cc1	?	11µM*	-73%	?	-10%[11.3 µM]	13µM*
Cc1ccccc1OCC(=O)N/N=C/c1ccc([N+](=O)[O-])o1	?	2.5µM*	-91%	18µM*	/	11µM*
O=C(NNC(=S)NC(=O)c1cccs1)c1ccc(NC(=O)c2ccccc2)cc1	i	4.5µM*	6%	-22%	?	6.3µM*
CCNC(=S)N/N=C(\C)c1cccc(C(F)(F)F)c1	i	1.3µM*	58%	3%	-15%	4.5µM*
COc1cccc(CNS(=O)(=O)c2ccc3c(c2)CC(C)N3C(=O)C2CC2)c1 (stereo not given)	i	-36%	-12%	?	-19%	?
Cc1ccc(/C=N/n2c(C3CCCCC3)n[nH]c2=S)cc1	i	2.5µM*	1%	-11%	-20%	7.1µM*
CC(=O)Nc1nonc1-c1nnc(SCC(=O)Nc2ccccc2)n1-c1ccccc1	i	/	-39%	0%	-3%	/
C/C(=N\OC(=O)c1ccc(Br)cc1)c1ccccn1	i	-8%	-9%	-20%	7%	-11%
O=C(N/N=C/c1ccc2c(c1)OCO2)C1COc2ccccc2O1 (stereo not given)	i	20%	-14%	-2%	12%	7%
CC1CCN(C(=O)/C(=C\c2ccco2)NC(=O)c2ccccc2)CC1	i	36%	-5%	-24%	3%	-2%
O=C(C1CCC(Cn2c(=O)c3sccc3n(Cc3cccc(F)c3)c2=O)CC1)N1CCOCC1 (stereo not given)	i	/	-23%	-21%	-13%	/
SMILES	S2 tox	RORgamma inh	HepG2 viability	TGFb SMAD3 inh	ATXN2 expr inh	Gal4-VP16 FLuc
O=C(C=CC#Cc1cccc(NS(=O)(=O)c2ccccc2)c1)NO	/	/	/	/	-55%	/
CN(C)c1ccc(-c2ccc(CCO)cc2)cc1	/	/	-1%	1%	/	/
COc1ccccc1N1CCN(c2nc(C)nc3c2oc2ccccc23)CC1	?	?	-52%	?	35µM*	4%
N#Cc1cnc(SCCc2ccccc2)nc1N	i	8%[0.365 µM]	6%	1%	96%	/
Cc1ccc(C)c(OCCOCCn2c(-c3ccc(Br)cc3)nc3ccccc3c2=O)c1C	i	/	2%	10%	10%	/
C=C(C)COc1ccc(-c2n[nH]c(C)c2-c2ccc(OC)c(OC)c2)c(O)c1	i	1.4µM*	-49%	?	-15%	7.1µM*
COc1cccc(NC(=S)N2CCCN(Cc3ccc(F)cc3)C2)c1	i	3.5µM*	7%	-19%	?	?
COc1cccc(Cn2c(NCC(C)C)nc3c2c(=O)n(C)c(=O)n3C)c1	i	26%	-19%	3%	-5%	?
CCCCn1c(Nc2ccc(OC)cc2)nc2ccccc21	i	10µM*	0%	-10%	/	?
O=C(NNc1cc(N2CCCC2)nc(N2CCCC2)n1)c1ccc([N+](=O)[O-])cc1	?	1.4µM*	0%	2%	-16%	3.2µM*
CS(=O)(=O)c1ccc(-c2cccc3c2OC(CNC(=O)c2ccnc(Cl)c2)C3)cc1 (stereo not given)	i	/	/	/	/	/
CCCOc1ccc(C(=O)NNC(=S)NC(=O)c2cc(-c3ccc(Cl)cc3)nc3ccccc23)cc1	?	0.11µM*	-31%	-13%	-7%	?
CCOC(=O)c1c(NC(=S)Nc2cccc(C)c2)sc2c1CC(C)(C)SC2	i	2µM*	-21%	?	8%	2µM*
Cc1nc2nc(-c3ccc(F)cc3)cn2nc1C	/	?	-19%	0%	/	?
C/C(CC(=O)NC1CCCCCC1)=N\NC(=O)c1cnccn1	i	-6%	3%	13%	4%	8%
COc1ccc(-c2noc(CSCC(=O)Nc3cc(OC)c(OC)c(OC)c3)n2)cc1OC	/	/	1%	0%	/	/
C=CCc1cccc(/C=N/NC(=O)CNc2ccccc2)c1O	?	1.6µM*	-51%	?	18µM*	?

Screens as filed in PubChem.
